Measurements as given in PubChem BioAssay AID720565 (National Center for Advancing Translational Sciences (NCATS), 2013).
Records with an inconclusive call do not appear. The source made the active and inactive calls. Calls follow the shape of the dose curve; as a rule, active = well fitted activation curve with a large enough effect; inconclusive = small, poorly fitted or top-dose-only effect; inactive = no such curve, though single readings can be large or run the other way.
Potency is read from the fitted curve at half-maximal effect.

Assay: qHTS for small molecules that induce genotoxicity in ELG1 expressing cells: Confirmatory Assay for Cherry-picked Compounds; also: nearly all actives have a fitted effect of over 35% in size
Details: ELG1-luciferase reporter cells, luminescence, 16 h; series mostly up to 46.1 µM
Summary of the method: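 Activation readout: ONE-Glo luciferase signal from ELG1 reporter cells, 2,000 per well, after 16 hr compound incubation at 37 C. Increased ELG1-driven luminescence reflects genetic stress.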
With O=C(CSc1nc2ccccc2o1)Nc1ccccc1N1CCCCCC1 the Potency was “inactive”. With Cc1noc(C)c1-c1ccc2ncnc(NCc3ccc(F)c(F)c3)c2c1 the Potency was 15.8 µM (active). For COc1ccc(C2CC(c3ccncc3)=NN2c2ccc(S(N)(=O)=O)cc2)cc1 (configuration not stated), the Potency was 17.7 µM (active). For Cc1ccc2c(c1)sc1nc(=O)n(-c3ccccc3)c(=O)n12, the Potency was 3.54 µM (active). For Cc1ccc2c(c1)C/C(=C/c1ccc(N(C)C)cc1)C2=O, the Potency was 7.05 µM (active). For Cn1cccc1C(=O)OCC(=O)Nc1ccc2c(c1)OCCO2, the Potency was 0.706 µM (active). With CC(/C=C/C(=O)NO)=C\[C@@H](C)C(=O)c1ccc(N(C)C)cc1 the Potency was 0.629 µM (active). In the case of COC(=O)Nc1nc2ccc(C(=O)c3cccs3)cc2[nH]1, the Potency was 2.23 µM (active). For Nc1ccc(/C=C/c2ccc3cccnc3c2)cc1, the Potency was 0.5 µM (active). In the case of c1nc(CCO[C@H]2CCCCO2)cc2cc3c(cc12)OCO3, the Potency was 0.281 µM (active). With CC(=O)N(C)c1ccc(/C=C2\C=Cc3ccccc32)cc1 the Potency was 0.561 µM (active). For O=C(OCC(=O)N1CCCCC1)c1cccs1, the Potency was 14.1 µM (active). In the case of O=C(CCN1C(=O)NC2(CCCC2)C1=O)Nc1ccc(-c2nc3ccccc3s2)cc1, the Potency was 0.706 µM (active). In the case of COc1cccc(NC(=O)COC(=O)c2sccc2C)c1, the Potency was 11.2 µM (active). In the case of Cc1c(OCc2ccc([N+](=O)[O-])cc2)ccc2c3c(c(=O)oc12)CCC3, the Potency was 2.81 µM (active). With N#Cc1cc2cc3c(cc2nc1SCC(=O)N1CCOCC1)OCCO3 the Potency was 0.889 µM (active). In the case of Cc1cc2cc3c(cc2nc1SCC(=O)N1CCOCC1)OCO3, the Potency was “inactive”.
